According to PubChem BioAssay:
Calls of active or inactive are those of the source.

assay: plasmodial surface anion channel blockers, osmotic lysis – cell-based, P. falciparum Indochina, OD700, 2 h, primary screen (AID 1155);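 further: lysis reports solute entry through the parasite surface anion channel PSAC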; settings: P. falciparum Indochina infected erythrocytes, higher = more signal, called active from +8 up or from −8 down

| Structure (SMILES) | z-score |
| --- | --- |
| CC(c1ccccc1)C(O)C1C=CC2C(=O)N(C)C(=O)C2N1Nc1ccccc1 (stereo not drawn) | 0.782 (inactive) |
| Cc1ccc(N2C(=O)c3ccccc3[C@@H](C(=O)NCCCN(C)C)[C@@H]2c2ccc(CO)cc2)nc1 | 0.392 (inactive) |
| CCCCC(CC)C(O)C1C=CC2C(=O)N(C)C(=O)C2N1Nc1ccccc1 (stereo not drawn) | 0.916 (inactive) |
| C=CCNC(=O)[C@@H]1[C@H]2C(=O)O[C@H](c3ccccc3)[C@H](c3ccccc3)N2[C@H](c2ccc(O)cc2)[C@@]12C(=O)N(C(=O)OCCOC)c1ccc(C#CC3=CCCCC3)cc12 | 0.836 (inactive) |
| NCCCCCCNC(=O)[C@@H]1C[C@@H]2C(=O)N[C@@H](CCCCN)C(=O)N2[C@@H]1c1ccc(O)cc1 | -1.03 (inactive) |
| Cc1ccc(C(C)CC(O)C2C=CC3C(=O)N(c4ccccc4)C(=O)C3N2Nc2ccccc2)o1 (stereo not drawn) | 1 (inactive) |
| COCCOC(=O)N1C(=O)[C@@]2(c3cc(C#CC4(O)CCCCCC4)ccc31)[C@H](C(=O)N1CCc3cc(OC)c(OC)cc3C1)[C@H]1C(=O)O[C@H](c3ccccc3)[C@H](c3ccccc3)N1[C@@H]2c1ccc(OCCO)cc1 | 2.64 (inactive) |
| COC(=O)[C@@]1(Cc2ccc(OC)cc2)[C@H]2c3cc(C(=O)N(C)C)n(Cc4ccc(OC(F)(F)F)cc4)c3C[C@H]2CN1C(=O)c1ccccc1 | 0.542 (inactive) |
| CCCCCN1CC=CC23O[C@@H]4C=CCCOC(=O)C4[C@H]2C(=O)N(CCCCCCO)[C@@H]3C1=O (stereo partly drawn) | 0.705 (inactive) |
| COCCOC(=O)N1C(=O)[C@@]2(c3cc(C#CC4=CCCCC4)ccc31)[C@H](c1ccccc1OCCO)N1[C@H](c3ccccc3)[C@H](c3ccccc3)OC(=O)[C@H]1[C@@H]2C(=O)N1CCN(c2ncccn2)CC1 | -0.579 (inactive) |
| NC(=O)[C@@]1(Cc2ccccc2)COC(c2ccc(OCCCO)cc2)=N1 | 2.55 (inactive) |
| N#Cc1ccc(NN2C(C(O)c3ccc(Br)cc3)C=CC3C(=O)N(c4ccccc4)C(=O)C32)cc1 (stereo not drawn) | 2.9 (inactive) |
| CCOC(=O)C[C@H]1[C@H](OC(=O)c2ccccc2-c2ccccc2)[C@@H](NC(=O)c2ccc3ccccc3c2)c2cc(OCCCO)ccc2N1C(=O)c1ccccc1 | 0.844 (inactive) |
| O=C1NC(=O)C2C1C=CC(C(O)c1ccco1)N2Nc1ccc(Cl)cc1Cl (stereo not drawn) | 1.31 (inactive) |
| C=CCOC(=O)[C@@]1(Cc2ccccc2)C[C@H]2CO[C@H](c3ccc(OC)cc3)N2C1=O | 0.522 (inactive) |
| COCCCNC(=O)[C@@H]1c2ccccc2C(=O)N(C(C)C)[C@H]1c1ccc(CO)cc1 | 0.211 (inactive) |
| COC(=O)C1=CC(CCCO)=CC(c2cccs2)N(Cc2cccc(OC(F)(F)F)c2)C=C1C(=O)OC (stereo not drawn) | 1.34 (inactive) |
| [N-]=[N+]=Nc1ccccc1C[C@]1(C(=O)NCC(O)CO)COC(c2ccc(OCCCO)cc2)=N1 (stereo partly drawn) | 4.35 (inactive) |
| COc1cccc(C)c1NC(=O)O[C@H]1[C@H](OC(=O)Nc2ccc3c(c2)OCO3)[C@@H](OC(=O)Nc2ccc3c(c2)OCO3)[C@@H](OC)O[C@@H]1CO | 1.26 (inactive) |
| CCCCCCCCCCC(O)C1C=CC2C(=O)N(c3ccccc3)C(=O)C2N1Nc1ccc(C#N)cc1 (stereo not drawn) | 2.33 (inactive) |
| Cc1ccc(F)cc1S(=O)(=O)N[C@@H]1CCN(Cc2ccc(Br)cc2)C1 | 1.24 (inactive) |
| C=CC[C@]1(C(=O)N2CCCCC2)N=C(c2ccc(OCCCO)cc2)O[C@H]1c1ccccc1CN=[N+]=[N-] | 4.57 (inactive) |
| COCC(=C=CC[C@H](O)c1ccc(CO)o1)CCO | 0.0508 (inactive) |
| O=C(c1ccccc1)N1C(=O)[C@]2(Cc3ccccc31)N=C(c1ccc(OCCCO)cc1)O[C@@H]2c1ccccc1 | 8.53 (active) |
| C[N+](C)(C)CCCCCCNC(=O)[C@@H]1C[C@@H]2C(=O)N3CCC[C@H]3C(=O)N2[C@@H]1c1ccc(O)cc1 | -0.15 (inactive) |
| C=CCC(OC(C)=O)[C@@H]1[C@@H](N(Cc2ccc(-c3ccccc3)cc2)C(=O)c2ccc(-c3ccccc3)cc2)c2cc(OCCCO)ccc2N1C(=O)c1ccc2ccccc2c1 (stereo partly drawn) | -0.135 (inactive) |
| CCOC(=O)C1=C[C@@H](C(C)(C)C)N(S(=O)(=O)c2ccc(C)cc2)[C@H]1c1cccc2ccccc12 | 0.849 (inactive) |
| O=C1CS(=O)(=O)C(c2cccc([N+](=O)[O-])c2)N1c1ccccc1 (stereo not drawn) | -1.38 (inactive) |
